Compound activity: PubChem, National Center for Advancing Translational Sciences (NCATS)
Many of the other results were omitted from the sample, so hits are more common in it than they were.
LmPK inhibitor – qHTS Assay for Inhibitors of Leishmania Mexicana Pyruvate Kinase (LmPK); Q27686; purified LmPK, Kinase-Glo ATP luminescence, 1 h; Potency, µM (top dose mostly 57.5 µM), actives largely listed as inhibitors; hit rate 0.37% among 290,000
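Screened at intermediate enzyme activity to detect both inhibitors and activators: LmPK at 0.1 nM, with a 0.5 nM enzyme column as activation reference. PEP 0.5 mM, ADP 0.1 mM; ATP detected by luminescence after 1 h.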
FBPA Giardia inh – qHTS Assay for Inhibitors of Fructose-1,6-bisphosphate Aldolase from Giardia Lamblia; A8B2U2; AID 2451, 2010; hit rate 0.71% among 290,000; purified Giardia FBPA; Potency, µM (titrated, usually from 59.6 µM), most hits filed as inhibitors; also: nearly all actives have a fitted effect of over 55% in size
Target sequence (A8B2U2 whole entry, looked up): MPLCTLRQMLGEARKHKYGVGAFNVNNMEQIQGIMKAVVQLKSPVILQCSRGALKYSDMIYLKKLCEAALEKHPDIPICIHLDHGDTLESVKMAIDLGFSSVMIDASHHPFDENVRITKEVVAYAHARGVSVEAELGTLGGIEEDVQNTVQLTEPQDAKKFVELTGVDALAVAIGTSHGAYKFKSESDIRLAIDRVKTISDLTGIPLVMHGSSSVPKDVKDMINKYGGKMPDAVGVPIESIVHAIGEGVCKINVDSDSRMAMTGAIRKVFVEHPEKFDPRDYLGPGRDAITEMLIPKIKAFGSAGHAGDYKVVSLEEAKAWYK
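40 nM FBPA preincubated 10 min at RT with compound (up to 57.5 uM final), then substrate plus GAPDH/TPI/NAD/arsenate coupling and diaphorase/resazurin added. Fluorescence read after 20 min at RT, 525/598 nm.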
Shiga toxin inh – A qHTS for Small Molecule Inhibitors of Shiga Toxin; hit rate 9.2% among 290,000; Vero cells, Shiga toxin protein synthesis inhibition reporter; AID 2315, 2010; inhibition, % at 38.7 µM; in the data active = inhibition mostly above about 28%, no sharp cut-off; inactive = mostly below about 43%
Cycloheximide cs – Cycloheximide Counterscreen for Small Molecule Inhibitors of Shiga Toxin. cell reporter, cycloheximide protein synthesis inhibition counterscreen. max response, %. hit rate 12% among 300,000; in the data active = max response mostly above about 13%, no sharp cut-off; inactive = mostly below about 14%; also: read at 38.3 µM for the half of the compounds with a filed dose
Tb PYK inh – qHTS of Trypanosoma Brucei Inhibitors | hit rate 0.12% among 410,000 | TbPYK enzyme, Kinase-Glo Plus ATP luminescence, 45 min | Potency, µM (highest dose often 76.8 µM), actives largely listed as inhibitors | AID 624173, 2012 | pyruvate kinase (Trypanosoma brucei), Q57TT1; also: nearly all actives have a fitted effect of over 50% in size
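Quantitative HTS: titrated library compounds versus trypanosomal pyruvate kinase in TEA buffer (pH 7.2) containing KCl, MgCl2, BSA and Tween-20. Reactions were initiated with ADP, 130 uM final. Kinase-Glo Plus luminescence was read after 45 min at RT.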
RE007 growth inh – qHTS Assay for Inhibitors of the HIV-1 protein Vpr; hit rate 0.21% among 360,000; S. pombe RE007 Vpr strain, BacTiter-Glo ATP luminescence, 24 h; Potency, µM (top dose mostly 92.2 µM), actives largely listed as inhibitors; active = well fitted falling curve with a large enough effect; inconclusive = small, poorly fitted or top-dose-only effect; inactive = no such curve, though single readings can be large or run the other way; also: nearly all actives have a fitted effect of over 50% in size
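Fission yeast strain RE007, carrying one chromosomally integrated HIV-1 vpr copy, was seeded at OD 0.01 in PMG+AL medium with 23 nL pinned compound. After 24 h at 30 °C and 99% humidity, viability was read by BacTiter-Glo luminescence.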
Hits are given with their value; . = inactive; ? = inconclusive; / = no result shown; [ ] = remark or other dose. Unless noted, calls follow the shape of the dose curve; as a rule, active = well fitted curve in the direction sought with a large enough effect; inconclusive = small, poorly fitted or top-dose-only effect, or another doubt; inactive = no such curve, though single readings can be large; an effect the other way counts as inactive or inconclusive.

SMILES	LmPK inhibitor	FBPA Giardia inh	Shiga toxin inh	Cycloheximide cs	Tb PYK inh	RE007 growth inh
CC(C)c1ccc(/C=C(\C#N)c2nc(-c3ccc(O)cc3)cs2)cc1	/	/	/	/	.	/
COc1ccc(/C=N/Nc2cn[nH]c(=O)c2Cl)cc1	.	.	.	29	.	.
C/C(=N/N1CCN(c2ccccn2)CC1)c1ccc([N+](=O)[O-])cc1	.	.	21	31	.	.
O=C1CC(c2ccccc2)CC(O)=C1C=NC1CCCC1 (configuration not stated)	.	.	.	.	.	.
COC(=O)c1ccccc1NC(=O)c1noc2c1CCCC2	.	.	.	.	.	?
NC(=S)n1[nH]c(-c2ccc([N+](=O)[O-])cc2)c(N=Nc2cccc([N+](=O)[O-])c2)c1=O	.	.	.	.	.	.
O=C(Nc1ccc(F)cc1)C(=O)c1c(O)[nH]c2ccc([N+](=O)[O-])cc12	.	?	.	19	.	.
CCOc1ccc(S(=O)(=O)Nc2nc3ccc(OC)cc3s2)cc1	.	.	.	.	.	.
c1ccc(-c2nc(-c3cccs3)c(NC3CCCCC3)o2)cc1	/	.	/	/	/	/
COC(=O)c1cc(Nc2cc(C)c3c(O)cccc3n2)cc(C(=O)OC)c1	.	.	.	16.4	.	.
O=c1cc(-c2ccccc2)[nH]c2ccccc12	.	.	.	.	.	?
Cc1ccc2c(c1)C(=O)C(=O)N2CCCOc1ccccc1	.	.	.	13.5	.	.
O=C(Nc1nnc(C2CCCCC2)s1)c1cccs1	.	.	.	28.4	.	.
O=C(CC1C(=O)N(c2ccc(F)cc2)C(=O)N1Cc1ccc2c(c1)OCO2)Nc1ccc(F)cc1 (configuration not stated)	/	/	/	/	.	/
CC(C)c1nc(N2CCN(C(=O)c3ccco3)CC2)c(C#N)c2c1COC(C)(C)C2	.	.	.	.	.	.
COc1ccc(OCC(=O)NCc2ccc3c(c2)CCN3C(=O)c2cccc(C)c2)cc1	/	/	/	/	.	/
O=C(COc1ccc(-c2ccccc2)cc1)N1CCN(C(=O)c2cccnc2)CC1	.	.	.	.	.	.
Cc1nn(-c2ccc(N3CCCC3)nn2)c(C)c1CCC(=O)NCc1ccc(OC(C)C)cc1	/	/	/	/	.	/
O=C(CSc1nccn1Cc1ccc(F)cc1)Nc1ccc(F)cc1F	.	/	.	.	.	.
O=C(Nc1ccccc1)C1=C[C@H](c2ccccc2)C[C@H](OCc2ccc(CO)cc2)O1	.	.	52.6	31.6	.	.
CC(NC(=O)c1ccc([N+](=O)[O-])cc1Cl)C1CC2CCC1C2 (configuration not stated)	.	.	.	13.9	.	.
CC1(C)CCC2(C(=O)O)CC[C@]3(C)C(=CCC4[C@]5(C)CCC(O)C(C)(C)C5C(O)C[C@]43C)C2C1 (some centres not stated)	/	.	/	/	/	/
COc1ccc(-c2csc(Nc3ncccc3C)n2)cc1OC	.	.	139	34	.	.
O=C(Nc1sc(-c2ccccc2)cc1C(=O)O)c1ccccc1	.	.	52.2	34.7	.	?
C=Cc1ccc(Cn2c(=O)n(-c3cccc(C)c3)c(=O)c3c2c2cc(C)ccc2n3C)cc1	/	/	/	/	.	/
SMILES	LmPK inhibitor	FBPA Giardia inh	Shiga toxin inh	Cycloheximide cs	Tb PYK inh	RE007 growth inh
N/C(=N\OC(=O)CCCN1C(=O)c2ccccc2C1=O)c1ccc(Br)cc1	/	/	/	/	.	.
Cn1cccc1/C=C1\SC(=O)N(c2ccc(O)cc2)C1=O	.	.	32.6	38.7	.	.
O=C(NCCNC(=O)Nc1ccc(Cl)cc1)Nc1ccc(Cl)cc1	/	/	/	/	.	.
C=C(C(=O)C(C)(C)O)C(O)c1ccc([N+](=O)[O-])cc1 (configuration not stated)	/	.	/	/	/	/
O=C(CNc1ccccc1C(=O)O)c1ccccc1	.	.	.	18	.	.
COc1cc(C(C)=O)ccc1OC(=O)N(C)c1ccccc1	.	.	.	.	.	.
Cc1nnc(NC(=O)CSc2ncc(-c3ccccc3)[nH]2)s1	.	.	31	.	.	.
CC(=O)c1sc(Nc2nc3ccc(F)cc3s2)nc1C	.	.	96.7	52.0	.	?
